Rows were chosen to be rich in hits. Some 1.3% of all compounds tested hit in one or more screens of this group.
Mito fusion yeast – qHTS Assay for Small Molecule Inhibitors of Mitochondrial Division or Activators of Mitochondrial Fusion. Potency, µM (doses to about 46.1 µM), hits mostly activators. 320,000 tested, 0.23% active. AID 485298, 2010. S. cerevisiae fusion-defective mutant growth rescue, CellTiterGlo 48 h; further: nearly all actives have a fitted effect of over 45% in size
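Temperature-sensitive fusion-defective S. cerevisiae (e.g. fzo1-1, mgm1-5) were grown with compound in YPEG medium (3% ethanol, 3% glycerol) for 48 hours at 37C. Growth rescue was measured as viability by CellTiterGlo luminescence after 10 minutes at ambient.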
PTHR1 agonist – qHTS for PTHR1 Agonists: Primary Screen. AID 743266, 2014. 410,000 tested, 0.075% active. Potency, µM (series often up to 115 µM), hits mostly activators. HEK293 GP2 PTHR1 cells, GloSensor cAMP luminescence, 1 h. Parathyroid hormone/parathyroid hormone-related peptide receptor (Homo sapiens), Q03431; further: nearly all actives have a fitted effect of over 55% in size
Target sequence (Q03431 whole entry, looked up): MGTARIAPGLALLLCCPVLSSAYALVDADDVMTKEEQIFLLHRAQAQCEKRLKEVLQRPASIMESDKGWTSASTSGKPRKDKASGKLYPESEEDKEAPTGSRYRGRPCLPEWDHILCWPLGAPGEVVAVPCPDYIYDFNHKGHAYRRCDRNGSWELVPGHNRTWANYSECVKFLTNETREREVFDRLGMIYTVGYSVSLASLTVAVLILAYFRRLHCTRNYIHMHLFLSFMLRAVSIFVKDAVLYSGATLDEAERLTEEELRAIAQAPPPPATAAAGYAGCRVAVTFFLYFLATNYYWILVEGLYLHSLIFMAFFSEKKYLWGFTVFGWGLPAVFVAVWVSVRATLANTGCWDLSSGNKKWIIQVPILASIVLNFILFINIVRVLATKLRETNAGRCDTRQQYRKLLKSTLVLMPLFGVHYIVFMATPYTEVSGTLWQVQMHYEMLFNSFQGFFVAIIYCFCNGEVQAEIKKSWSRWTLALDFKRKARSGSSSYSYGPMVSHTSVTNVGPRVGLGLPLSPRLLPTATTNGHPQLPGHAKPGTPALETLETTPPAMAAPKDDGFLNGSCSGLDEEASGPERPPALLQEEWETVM
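HEK-293-derived GP2 cells expressing PTHR1 and a GloSensor cAMP reporter, 3,000/well, plated overnight, given luciferin plus IBMX (each 0.5 mM as added) for 1 h at 37 °C, then compound for 1 h at 37 °C. Luminescence was read after 15 min at room temperature.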
Chronic BCR inh – qHTS Assay to Find Inhibitors of Chronic Active B-Cell Receptor Signaling; AID 493014, 2011; ABC-DLBCL IkBa-CBG/CBR reporter, luminescence ratio, 4 h; 340,000 tested, 0.05% active; Potency, µM (doses to about 46.1 µM), hits mostly inhibitors; active means well fitted inhibition curve with a large enough effect in the signal ratio, with a control signal flat, not every such curve was filed as active; inconclusive means small, poorly fitted or top-dose-only effect, or effect the other way, or a change in a side signal; the % refers to the signal ratio
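Concentration-response series (up to 46 uM) were applied to TMD8 dual-reporter cells for 4 h at 37C with doxycycline. Green/red ratio, after filter-overlap correction, defined %Activity; red signal alone was normalised to basal cells and zero luminescence.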
IL-2 act – qHTS of IL-2 Activators | IL-2 activation reporter assay, cell-based qHTS; stimulated with anti-CD3/CD4/CD28 beads; in transgenic mouse T cells | activation, % (series mostly up to about 46 µM) | 360,000 tested, 0.065% active | AID 652025, 2013; in the data active means activation above about 50%; inconclusive means mostly about 30% to 49%
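Readout: EGFP and DsRed signals by fluorescent plate cytometry. Unstimulated transgenic mouse T cells received compound 60 min before antibody-bead stimulation, then incubated 18 h at 37 degrees C.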
TCR activator – Activators of T cell receptors: qHTS campaign. primary human leukocytes, anti-CD3, IL-2 HTRF, 48 h. Potency, µM (doses to about 9.22 µM), hits mostly activators. 330,000 tested, under 10 active. AID 504894, 2011
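Primary human leukocytes incubated 48 hr with anti-CD3 beads plus compound, without co-stimulation. Secreted IL-2 measured by HTRF (europium cryptate/d2 anti-IL-2 pair, 320 nm excitation, 665 nm emission).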
BRCA1 expr up – qHTS Assay to Identify Small Molecule Activators of BRCA1 Expression | 380,000 tested, 1.1% active | Potency, µM (doses to about 46.1 µM), hits mostly activators | MCF7-BRCA1-FFLuc reporter, luminescence, 48 h; response scale: scaled: vehicle 0%, 10 µM genistein 100%; further: nearly all actives have a fitted effect of over 80% in size
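Using MCF7 cells harboring a BRCA1 firefly luciferase reporter, plated 2 h before compound pinning, the screen measured luminescence after 48 h incubation. Responses were normalized to DMSO and 10 microM genistein, then fitted for concentration-effect.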
Of the large screens only hits and unclear results are named; the others gave an inactive call; ! = repeats disagree. Unless noted, the call rests on the fitted dose curve; in most records, active means well fitted curve in the direction sought with a large enough effect; inconclusive means small, poorly fitted or top-dose-only effect, or another doubt; inactive means no such curve, though single readings can be large; an effect the other way counts as inactive or inconclusive.

CCc1nnc(NC(=O)c2ccc(OC)cc2)s1	Chronic BCR inh inconclusive, BRCA1 expr up 7.1µM
COc1ccc(-c2coc3cc(OC)ccc3c2=O)cc1	BRCA1 expr up 2.8µM (no result: Mito fusion yeast, Chronic BCR inh)
COc1cccc(Nc2ncnc3ccccc23)c1	Chronic BCR inh inconclusive, BRCA1 expr up 11µM (no result: TCR activator)
COc1cc2cnc(C3=CCCCC3)cc2cc1OC	Chronic BCR inh inconclusive (no result: Mito fusion yeast)
COc1cccc(OCc2cc(C(=O)N(C)C3CCOCC3)no2)c1	none
COc1ccc(C2CC(c3cccs3)=NN2C(=O)c2ccc(Br)o2)cc1 (stereo not drawn)	Mito fusion yeast 18µM
CN1CCN(C(c2ccccn2)c2cc(Cl)c3cccnc3c2O)CC1 (stereo not drawn)	Chronic BCR inh 7.1µM
COc1ccc(NC(=O)CCNC(=O)c2ccccc2Cl)cc1OC	none
CN(C)CCCNc1cc(N2CCN(C)CC2)ncn1	none (no result: Mito fusion yeast, PTHR1 agonist, Chronic BCR inh, IL-2 act, TCR activator)
NC(=O)NC(=O)COC(=O)c1cccc(NS(=O)(=O)/C=C/c2ccccc2)c1	none
O=S(=O)(c1ccccc1)N1CCN(c2nnnn2-c2ccccc2)CC1	none
CCCOc1ccc(/C=N/Nc2ccccn2)cc1OC	none
CCOC(=O)c1cnc(-c2ccccc2)nc1N	Chronic BCR inh inconclusive, BRCA1 expr up 4µM (no result: TCR activator)
O=C1c2ccccc2NC(c2ccccc2)N1c1ccc(O)cc1 (stereo not drawn)	none
COc1ccc(C2=NS(=O)(=O)N(C)C(C(=O)NCc3ccc(F)cc3)=C2)cc1OC	none
CCOc1ccc2oc(C(=O)NCC3CCCO3)c(C)c2c1 (stereo not drawn)	Chronic BCR inh inconclusive, BRCA1 expr up 8.9µM
Clc1ccc(-c2nc(N3CCCCC3)nc3ccccc23)cc1	Mito fusion yeast 35µM
CC1(c2nc3ccccc3[nH]2)CCC2=Nc3ccccc3CN21 (stereo not drawn)	none (no result: Mito fusion yeast, Chronic BCR inh, TCR activator)
O=C(Nc1ccc(Br)cn1)c1cnn2c1NC(=C1CC1)C=C2C(F)F	none (no result: Mito fusion yeast, PTHR1 agonist, Chronic BCR inh, IL-2 act, TCR activator)
Cc1ccc(NC(=O)NCc2c(C)nn(C)c2C)cc1Cl	BRCA1 expr up 5µM
CCOc1ccc(/C=N/Nc2ccccn2)cc1OC	Chronic BCR inh inconclusive, BRCA1 expr up 11µM
CNC(=O)c1c(NC(=O)c2ccc(S(=O)(=O)N(C)c3ccccc3)cc2)sc2c1CCN(C(C)C)C2	IL-2 act 62
Cc1cccn2c(CNCC3OCCc4ccccc43)c(C(=O)N3CCCCC3)nc12 (stereo not drawn)	none
CCOc1ccc(NS(=O)(=O)c2cc(NC(=O)c3cccc(C)c3)ccc2Cl)cc1	Mito fusion yeast 22µM, Chronic BCR inh inconclusive
Cc1cc(S(=O)(=O)Nc2ccc3ccccc3c2)c(C)s1	Mito fusion yeast 18µM
O=C(O)C1=CC(=C(c2ccc(O)c(C(=O)O)c2)c2ccc(O)c(C(=O)O)c2)C=CC1=O	Mito fusion yeast 13µM, Chronic BCR inh inconclusive (no result: PTHR1 agonist, IL-2 act, TCR activator)
COc1ccc(/C=N\NC(=O)C2=NNC(=O)C2C)cc1 (stereo not drawn)	Chronic BCR inh inconclusive, BRCA1 expr up 2.8µM
CC(C)NC(=O)c1n[nH]c(=O)c2ccccc12	none
Cc1c(Cl)cccc1-n1ncc(C(=O)NCCN2CCN(C)CC2)c1C1CCN(C(=O)OC(C)(C)C)CC1	none (no result: Mito fusion yeast, Chronic BCR inh, IL-2 act, TCR activator, BRCA1 expr up)
CCOc1ccc(NS(=O)(=O)c2cc(C(=O)N3CCCC3)ccc2Cl)cc1	none
CN(C)/C=C/C1=CC(=O)CC(C)(C)C1	none
COc1ccc(/C=N/Nc2snc(SC)c2C#N)cc1OC	Chronic BCR inh inconclusive
CCOC(=O)c1c(C)[nH]c(C)c1C(=O)COC(=O)/C=C/c1cccc(Cl)c1	none
COc1cccc(CCNC(=O)c2cc(COc3ccc(C)c(C)c3)on2)c1OC	BRCA1 expr up 5.6µM (no result: Mito fusion yeast, Chronic BCR inh, TCR activator)
Nc1ccc(Oc2cc(N)cc(Oc3ccccc3)c2)cc1	BRCA1 expr up 7.1µM
Cc1[nH]nc2c1-c1nc3ccccc3nc1C(C)(C)C2	PTHR1 agonist 28.2µM, Chronic BCR inh inconclusive
